# Source: article PMC7862700, “An all-to-all approach to the identification of sequence-specific readers for epigenetic DNA modifications on cytosine”
# Experiments:
# Test in all cases: DAPPL (digital affinity profiling via proximity ligation, sequencing); 10 mM Tris-HCl pH 7.5, 50 mM NaCl, 1 mM DTT, 4% glycerol, room temperature, 30 min; GST-TFs on glutathione beads, 16-mer random dsDNA library, 0.1% formaldehyde crosslink after washing; high values mean tight binding
# [1] = target: T1, FLI1 (Homo sapiens, UniProt Q01543 1-452); conditions: protein: recombinant; tags: N-terminal GST; dsDNA, one strand shown
# T1 sequence: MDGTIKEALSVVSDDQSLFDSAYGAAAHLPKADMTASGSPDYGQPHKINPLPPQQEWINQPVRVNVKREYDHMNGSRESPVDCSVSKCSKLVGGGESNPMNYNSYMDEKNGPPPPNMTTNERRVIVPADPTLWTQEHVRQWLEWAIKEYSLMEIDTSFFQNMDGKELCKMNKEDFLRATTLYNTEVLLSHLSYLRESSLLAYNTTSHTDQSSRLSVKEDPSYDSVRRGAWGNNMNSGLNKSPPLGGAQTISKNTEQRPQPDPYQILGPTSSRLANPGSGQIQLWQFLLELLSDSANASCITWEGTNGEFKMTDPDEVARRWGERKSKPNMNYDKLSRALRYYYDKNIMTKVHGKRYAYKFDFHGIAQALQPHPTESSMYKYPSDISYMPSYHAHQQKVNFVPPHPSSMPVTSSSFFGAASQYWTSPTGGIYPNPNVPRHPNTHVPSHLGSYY
# Method in brief: (§1)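 Beads coated with glutathione captured GST-fused human transcription factors that had been expressed in yeast, and the factors were then given DNA barcodes and pooled with a tag-only sample. The pools were incubated with 200 nmole of a random double-stranded 16-mer DNA library in Tris/NaCl/DTT/glycerol buffer for 30 min at room temperature, washed, crosslinked with 0.1% formaldehyde and proximity-ligated with BsaI/T4 ligase at 37 °C for 1 h. PCR amplification and Illumina NextSeq500 sequencing came last. Binding signal is each hexamer's read frequency for a factor divided by its frequency for the tag-only sample.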
# [2] = target: T2, ELK1 (Homo sapiens, UniProt P19419 1-428); conditions: protein: recombinant; tags: N-terminal GST; dsDNA, one strand shown
# T2 sequence: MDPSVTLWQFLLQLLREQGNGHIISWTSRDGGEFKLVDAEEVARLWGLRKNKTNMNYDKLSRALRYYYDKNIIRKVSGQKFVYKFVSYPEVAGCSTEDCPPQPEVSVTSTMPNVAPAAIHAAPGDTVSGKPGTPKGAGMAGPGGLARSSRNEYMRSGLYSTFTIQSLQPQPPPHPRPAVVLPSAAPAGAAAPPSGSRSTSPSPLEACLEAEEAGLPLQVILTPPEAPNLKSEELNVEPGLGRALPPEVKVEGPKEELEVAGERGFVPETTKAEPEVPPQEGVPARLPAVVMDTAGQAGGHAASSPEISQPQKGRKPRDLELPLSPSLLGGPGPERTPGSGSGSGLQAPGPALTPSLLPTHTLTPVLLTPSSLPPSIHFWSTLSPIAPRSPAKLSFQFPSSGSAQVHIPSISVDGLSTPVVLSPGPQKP
# Method in brief: as §1
# [3] = target: T3, GABPA (Homo sapiens, UniProt Q06546 1-454); conditions: protein: recombinant; tags: N-terminal GST; dsDNA, one strand shown
# T3 sequence: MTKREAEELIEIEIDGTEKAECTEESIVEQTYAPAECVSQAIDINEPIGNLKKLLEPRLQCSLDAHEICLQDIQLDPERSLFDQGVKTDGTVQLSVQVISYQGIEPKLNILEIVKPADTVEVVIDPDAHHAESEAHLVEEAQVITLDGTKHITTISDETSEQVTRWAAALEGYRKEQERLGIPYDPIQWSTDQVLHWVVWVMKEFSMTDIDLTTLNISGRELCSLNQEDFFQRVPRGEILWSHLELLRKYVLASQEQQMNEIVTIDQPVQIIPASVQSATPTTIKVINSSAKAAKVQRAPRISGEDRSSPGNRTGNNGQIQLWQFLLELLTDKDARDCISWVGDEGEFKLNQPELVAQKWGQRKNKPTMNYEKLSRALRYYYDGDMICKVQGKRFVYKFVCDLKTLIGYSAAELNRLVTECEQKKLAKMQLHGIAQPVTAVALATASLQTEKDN
# Method in brief: as §1
# [4] = target: T4, ERG (Homo sapiens, UniProt P11308 1-479); conditions: protein: recombinant; tags: N-terminal GST; dsDNA, one strand shown
# T4 sequence: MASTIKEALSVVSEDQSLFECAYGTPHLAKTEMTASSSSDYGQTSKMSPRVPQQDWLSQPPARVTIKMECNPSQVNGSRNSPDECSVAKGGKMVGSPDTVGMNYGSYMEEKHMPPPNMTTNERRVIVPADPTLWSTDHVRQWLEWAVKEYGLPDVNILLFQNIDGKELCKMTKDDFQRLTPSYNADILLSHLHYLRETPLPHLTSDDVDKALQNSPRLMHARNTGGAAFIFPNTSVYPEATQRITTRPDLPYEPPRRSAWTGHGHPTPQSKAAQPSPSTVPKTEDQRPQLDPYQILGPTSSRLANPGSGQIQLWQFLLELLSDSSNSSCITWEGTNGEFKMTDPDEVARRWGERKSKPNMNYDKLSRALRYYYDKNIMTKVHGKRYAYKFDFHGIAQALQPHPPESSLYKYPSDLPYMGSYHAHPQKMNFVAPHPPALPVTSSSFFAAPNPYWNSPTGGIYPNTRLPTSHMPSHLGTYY
# Method in brief: as §1
# [5] = target: ELF1 (Homo sapiens, UniProt P32519 1-619); conditions: protein: recombinant; tags: N-terminal GST; dsDNA, one strand shown
# Method in brief: as §1
# [6] = target: T5, EHF (Homo sapiens, UniProt Q9NZC4 1-300); conditions: protein: recombinant; tags: N-terminal GST; dsDNA, one strand shown
# T5 sequence: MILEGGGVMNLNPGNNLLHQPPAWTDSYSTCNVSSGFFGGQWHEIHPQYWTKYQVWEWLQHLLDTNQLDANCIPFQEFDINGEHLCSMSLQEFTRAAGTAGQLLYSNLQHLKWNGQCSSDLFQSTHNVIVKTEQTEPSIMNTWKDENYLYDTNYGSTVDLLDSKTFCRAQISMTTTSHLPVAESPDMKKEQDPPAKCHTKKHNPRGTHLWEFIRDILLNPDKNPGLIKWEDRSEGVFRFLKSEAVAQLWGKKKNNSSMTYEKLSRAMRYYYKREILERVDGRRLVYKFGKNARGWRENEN
# Method in brief: as §1
# [7] = target: SPI1 (Homo sapiens, UniProt P17947 1-270); conditions: protein: recombinant; tags: N-terminal GST; dsDNA, one strand shown
# Method in brief: as §1
# [8] = target: SPIB (Homo sapiens, UniProt Q01892 1-262); conditions: protein: recombinant; tags: N-terminal GST; dsDNA, one strand shown
# Method in brief: as §1
# [9] = target: T6, ELK3 (Homo sapiens, UniProt P41970 1-407); conditions: protein: recombinant; tags: N-terminal GST; dsDNA, one strand shown
# T6 sequence: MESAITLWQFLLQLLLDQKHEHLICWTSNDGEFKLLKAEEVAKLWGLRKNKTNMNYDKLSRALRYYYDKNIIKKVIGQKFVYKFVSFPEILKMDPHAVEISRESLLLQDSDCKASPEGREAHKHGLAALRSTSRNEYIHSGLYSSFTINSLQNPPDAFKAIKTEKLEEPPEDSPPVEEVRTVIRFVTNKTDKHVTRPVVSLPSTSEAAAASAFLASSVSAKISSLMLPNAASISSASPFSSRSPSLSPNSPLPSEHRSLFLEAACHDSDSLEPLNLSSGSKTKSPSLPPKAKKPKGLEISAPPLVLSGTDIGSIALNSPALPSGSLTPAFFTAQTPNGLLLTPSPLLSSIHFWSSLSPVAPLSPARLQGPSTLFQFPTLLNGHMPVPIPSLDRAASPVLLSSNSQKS
# Method in brief: as §1
# [10] = target: T7, FEV (Homo sapiens, UniProt Q99581 1-238); conditions: protein: recombinant; tags: N-terminal GST; dsDNA, one strand shown
# T7 sequence: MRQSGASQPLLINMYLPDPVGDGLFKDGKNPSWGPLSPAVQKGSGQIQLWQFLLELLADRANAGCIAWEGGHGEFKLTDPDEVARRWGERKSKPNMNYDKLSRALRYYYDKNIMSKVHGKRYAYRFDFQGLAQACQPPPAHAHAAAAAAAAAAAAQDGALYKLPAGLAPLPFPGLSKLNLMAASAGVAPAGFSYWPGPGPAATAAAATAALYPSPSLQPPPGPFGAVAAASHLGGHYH
# Method in brief: as §1
# [11] = target: ETV5 (Homo sapiens, UniProt P41161 1-510); conditions: protein: recombinant; tags: N-terminal GST; dsDNA, one strand shown
# Method in brief: as §1
# [12] = target: HSF1 (Homo sapiens, UniProt Q00613 1-529); conditions: protein: recombinant; tags: N-terminal GST; chain copies: 3; dsDNA, one strand shown
# Method in brief: as §1
# [13] = target: T8, SPIC (Homo sapiens, UniProt Q8N5J4 1-248); conditions: protein: recombinant; tags: N-terminal GST; dsDNA, one strand shown
# T8 sequence: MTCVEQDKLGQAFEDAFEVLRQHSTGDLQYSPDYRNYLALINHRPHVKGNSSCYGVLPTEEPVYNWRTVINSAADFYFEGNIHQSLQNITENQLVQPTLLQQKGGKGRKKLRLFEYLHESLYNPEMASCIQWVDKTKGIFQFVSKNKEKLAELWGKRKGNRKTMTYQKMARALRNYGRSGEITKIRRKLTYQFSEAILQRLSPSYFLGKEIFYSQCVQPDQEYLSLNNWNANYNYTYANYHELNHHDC
# Method in brief: as §1
# [14] = target: ELF4 (Homo sapiens, UniProt Q99607 1-663); conditions: protein: recombinant; tags: N-terminal GST; dsDNA, one strand shown
# Method in brief: as §1
# [15] = target: T9, ETV2 (Homo sapiens, UniProt O00321 1-342); conditions: protein: recombinant; tags: N-terminal GST; dsDNA, one strand shown
# T9 sequence: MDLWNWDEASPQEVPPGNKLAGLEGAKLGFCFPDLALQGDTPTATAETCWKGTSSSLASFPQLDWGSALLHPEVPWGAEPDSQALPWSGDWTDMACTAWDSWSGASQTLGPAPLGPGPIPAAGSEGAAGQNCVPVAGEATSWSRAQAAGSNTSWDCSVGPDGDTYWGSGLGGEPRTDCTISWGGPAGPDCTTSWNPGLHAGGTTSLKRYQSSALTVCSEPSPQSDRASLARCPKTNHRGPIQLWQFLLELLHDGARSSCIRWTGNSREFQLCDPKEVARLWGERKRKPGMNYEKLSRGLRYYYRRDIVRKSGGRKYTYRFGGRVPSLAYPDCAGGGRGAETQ
# Method in brief: as §1
# [16] = target: CRX (Homo sapiens, UniProt O43186 1-299); conditions: protein: recombinant; tags: N-terminal GST; dsDNA, one strand shown
# Method in brief: as §1
# [17] = target: ETV1 (Homo sapiens, UniProt P50549 1-477); conditions: protein: recombinant; tags: N-terminal GST; dsDNA, one strand shown
# Method in brief: as §1
# Chain of ETV5 (P41161 whole entry): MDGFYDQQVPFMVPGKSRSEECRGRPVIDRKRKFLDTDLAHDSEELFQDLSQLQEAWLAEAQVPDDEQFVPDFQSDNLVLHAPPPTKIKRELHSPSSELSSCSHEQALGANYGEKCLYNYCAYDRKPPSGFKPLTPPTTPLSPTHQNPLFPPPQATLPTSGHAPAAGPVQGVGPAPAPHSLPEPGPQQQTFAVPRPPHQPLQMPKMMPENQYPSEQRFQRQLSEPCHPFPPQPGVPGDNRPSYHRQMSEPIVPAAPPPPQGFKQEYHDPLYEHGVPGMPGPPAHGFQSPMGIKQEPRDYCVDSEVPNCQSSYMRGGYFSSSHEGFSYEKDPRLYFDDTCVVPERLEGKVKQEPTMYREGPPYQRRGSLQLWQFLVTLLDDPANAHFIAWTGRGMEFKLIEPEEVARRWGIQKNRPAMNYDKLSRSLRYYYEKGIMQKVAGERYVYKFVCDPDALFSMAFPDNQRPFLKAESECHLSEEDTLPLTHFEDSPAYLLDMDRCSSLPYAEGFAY
# Chain of HSF1 (Q00613 whole entry): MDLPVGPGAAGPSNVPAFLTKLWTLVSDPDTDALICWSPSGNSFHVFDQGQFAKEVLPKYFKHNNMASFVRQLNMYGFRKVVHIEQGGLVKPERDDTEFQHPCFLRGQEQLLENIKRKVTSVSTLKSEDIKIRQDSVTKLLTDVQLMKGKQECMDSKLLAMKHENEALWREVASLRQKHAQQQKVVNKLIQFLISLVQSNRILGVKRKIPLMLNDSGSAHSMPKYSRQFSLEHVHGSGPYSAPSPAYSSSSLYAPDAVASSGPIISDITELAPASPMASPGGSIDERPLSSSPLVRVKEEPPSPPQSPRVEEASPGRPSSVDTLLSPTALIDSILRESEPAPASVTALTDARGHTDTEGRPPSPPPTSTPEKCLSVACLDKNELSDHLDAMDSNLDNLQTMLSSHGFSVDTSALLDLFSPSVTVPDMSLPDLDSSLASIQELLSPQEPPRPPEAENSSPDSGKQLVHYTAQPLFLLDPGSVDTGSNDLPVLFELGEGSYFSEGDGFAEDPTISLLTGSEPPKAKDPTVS
# Chain of SPIB (Q01892 whole entry): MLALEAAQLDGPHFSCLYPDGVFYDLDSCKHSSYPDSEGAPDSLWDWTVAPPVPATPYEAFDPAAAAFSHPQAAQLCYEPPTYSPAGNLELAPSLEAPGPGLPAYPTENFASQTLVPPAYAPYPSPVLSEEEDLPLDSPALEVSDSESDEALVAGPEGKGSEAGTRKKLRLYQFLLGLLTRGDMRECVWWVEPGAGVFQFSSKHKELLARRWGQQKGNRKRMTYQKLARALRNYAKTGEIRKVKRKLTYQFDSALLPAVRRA
# Chain of ELF4 (Q99607 whole entry): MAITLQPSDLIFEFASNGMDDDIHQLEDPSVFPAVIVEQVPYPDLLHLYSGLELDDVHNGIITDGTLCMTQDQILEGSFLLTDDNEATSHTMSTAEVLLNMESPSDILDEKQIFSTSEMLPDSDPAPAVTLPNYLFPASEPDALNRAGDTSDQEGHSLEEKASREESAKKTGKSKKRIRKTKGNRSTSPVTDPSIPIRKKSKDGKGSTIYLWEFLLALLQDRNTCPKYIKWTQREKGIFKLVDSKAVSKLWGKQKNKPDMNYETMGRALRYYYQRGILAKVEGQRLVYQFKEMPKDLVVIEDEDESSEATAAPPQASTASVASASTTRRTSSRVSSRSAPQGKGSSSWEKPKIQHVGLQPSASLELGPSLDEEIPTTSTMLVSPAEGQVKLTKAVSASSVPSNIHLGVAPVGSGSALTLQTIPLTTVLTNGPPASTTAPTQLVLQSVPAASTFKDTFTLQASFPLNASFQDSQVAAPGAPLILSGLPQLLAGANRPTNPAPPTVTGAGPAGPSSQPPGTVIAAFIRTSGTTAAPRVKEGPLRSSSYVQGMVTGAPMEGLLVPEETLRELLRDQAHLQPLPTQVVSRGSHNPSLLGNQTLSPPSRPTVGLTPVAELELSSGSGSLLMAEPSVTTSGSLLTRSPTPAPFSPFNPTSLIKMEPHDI
# Chain of ETV1 (P50549 whole entry): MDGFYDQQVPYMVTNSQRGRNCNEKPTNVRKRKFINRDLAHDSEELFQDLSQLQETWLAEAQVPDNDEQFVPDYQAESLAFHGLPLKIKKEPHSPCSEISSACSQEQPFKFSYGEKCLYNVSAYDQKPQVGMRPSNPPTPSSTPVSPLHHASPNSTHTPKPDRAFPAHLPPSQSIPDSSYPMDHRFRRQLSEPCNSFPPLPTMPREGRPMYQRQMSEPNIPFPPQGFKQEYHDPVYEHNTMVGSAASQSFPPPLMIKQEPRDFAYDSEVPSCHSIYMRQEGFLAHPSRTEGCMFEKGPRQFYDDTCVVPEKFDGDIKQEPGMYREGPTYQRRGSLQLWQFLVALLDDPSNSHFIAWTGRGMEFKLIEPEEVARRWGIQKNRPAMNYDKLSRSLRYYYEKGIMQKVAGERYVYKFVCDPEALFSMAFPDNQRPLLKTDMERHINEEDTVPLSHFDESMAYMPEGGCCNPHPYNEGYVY
# Chain of CRX (O43186 whole entry): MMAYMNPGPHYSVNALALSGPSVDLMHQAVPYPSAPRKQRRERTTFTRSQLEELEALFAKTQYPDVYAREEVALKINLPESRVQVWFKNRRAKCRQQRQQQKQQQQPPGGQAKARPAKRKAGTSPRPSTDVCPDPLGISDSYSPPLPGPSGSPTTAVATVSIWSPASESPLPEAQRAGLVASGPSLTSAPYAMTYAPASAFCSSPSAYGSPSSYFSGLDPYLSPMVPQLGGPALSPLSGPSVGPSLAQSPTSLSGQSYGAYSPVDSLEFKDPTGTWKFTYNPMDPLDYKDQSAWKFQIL
# Chain of ELF1 (P32519 whole entry): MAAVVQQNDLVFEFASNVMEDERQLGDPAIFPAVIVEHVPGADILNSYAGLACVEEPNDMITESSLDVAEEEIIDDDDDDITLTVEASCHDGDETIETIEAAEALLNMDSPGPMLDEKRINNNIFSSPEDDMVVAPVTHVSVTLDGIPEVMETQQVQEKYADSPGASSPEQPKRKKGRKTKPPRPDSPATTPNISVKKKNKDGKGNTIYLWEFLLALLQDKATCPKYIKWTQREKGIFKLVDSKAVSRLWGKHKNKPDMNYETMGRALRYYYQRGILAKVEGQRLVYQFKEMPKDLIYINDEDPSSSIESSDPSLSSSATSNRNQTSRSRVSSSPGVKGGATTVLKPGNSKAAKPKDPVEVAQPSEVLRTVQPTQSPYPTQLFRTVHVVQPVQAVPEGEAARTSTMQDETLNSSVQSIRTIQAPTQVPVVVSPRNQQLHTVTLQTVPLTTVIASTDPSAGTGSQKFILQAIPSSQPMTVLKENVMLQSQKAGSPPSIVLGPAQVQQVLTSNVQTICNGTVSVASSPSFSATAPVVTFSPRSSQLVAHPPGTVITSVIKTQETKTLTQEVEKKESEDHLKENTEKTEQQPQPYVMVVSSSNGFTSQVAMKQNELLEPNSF
sequence,measurement,setting,value
GTACTA,binding signal,[1],"1.16 fold enrichment (6-mer frequency, TF over GST control)"
same,binding signal,[2],"1.06 fold enrichment (6-mer frequency, TF over GST control)"
same,binding signal,[3],"1.12 fold enrichment (6-mer frequency, TF over GST control)"
same,binding signal,[4],"1.07 fold enrichment (6-mer frequency, TF over GST control)"
same,binding signal,[5],"1.19 fold enrichment (6-mer frequency, TF over GST control)"
same,binding signal,[6],"1.14 fold enrichment (6-mer frequency, TF over GST control)"
same,binding signal,[7],"1.02 fold enrichment (6-mer frequency, TF over GST control)"
same,binding signal,[8],"1.1 fold enrichment (6-mer frequency, TF over GST control)"
same,binding signal,[9],"1.02 fold enrichment (6-mer frequency, TF over GST control)"
same,binding signal,[10],"1.12 fold enrichment (6-mer frequency, TF over GST control)"
same,binding signal,[11],"1.14 fold enrichment (6-mer frequency, TF over GST control)"
same,binding signal,[12],"1.15 fold enrichment (6-mer frequency, TF over GST control)"
same,binding signal,[13],"1.11 fold enrichment (6-mer frequency, TF over GST control)"
same,binding signal,[14],"1.08 fold enrichment (6-mer frequency, TF over GST control)"
same,binding signal,[15],"1.21 fold enrichment (6-mer frequency, TF over GST control)"
same,binding signal,[16],"1.12 fold enrichment (6-mer frequency, TF over GST control)"
same,binding signal,[17],"1.13 fold enrichment (6-mer frequency, TF over GST control)"
